Source: PubChem (National Center for Advancing Translational Sciences (NCATS))
A selection: hits, their analogues and other compounds. The true share with any hit is near 7.9%.
SW480 rerep – induces DNA re-replication in SW480 colon adenocarcinoma cells; SW480 DNA re-replication, Hoechst DNA content imaging, 48 h; Potency, µM (series often up to 46.1 µM), usual class: activators; 340,000 tested, 1.8% active; note: nearly all actives have a fitted effect of over 55% in size
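Hoechst fluorescence of nuclei (405 nm excitation, 500-530 nm emission) measured by plate-scanning imager after 48 hr compound exposure at 37 C; re-replication scored as increased number of nuclei with elevated intensity.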
KB-3-1 tox – KB-3-1 parental cell cytotoxicity. KB-3-1 viability, CellTiter-Glo ATP luminescence, 72 h. Potency, µM (titrated, usually from 46.1 µM), usual class: cytotoxic. 400,000 tested, 1.4% active; note: nearly all actives have a fitted effect of over 60% in size
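Parental KB-3-1 adenocarcinoma cells in phenol-red-free DMEM with 10% FBS were pin-treated with compounds at several concentrations, incubated 72 h at 37 °C, and viability read by CellTiter-Glo luminescence; concentration-effect curves were fitted after normalization.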
HT1080NT lethal – kills 2HG-producing HT-1080-NT fibrosarcoma cells | HT-1080-NT fibrosarcoma viability, CellTiter-Glo ATP luminescence, 48 h | Potency, µM (series often up to 46.1 µM), most hits filed as cytotoxic | 360,000 tested, 1.6% active;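 note: NT is the 2HG producing partner of a matched IDH1 knockdown line; nearly all actives have a fitted effect of over 55% in size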
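Luminescent CellTiter-Glo readout after 48 hours of compound exposure at 37 degrees C defined viability of HT-1080-NT cells. Activity was normalized to DMSO wells and cell-free media wells; concentration-response curves were fitted and assigned curve classes.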
MCF10A rerep – inducers of DNA re-replication in MCF 10A breast cells; MCF 10A DNA re-replication, Hoechst nuclear intensity, 48 h; 350,000 tested, 2.9% active; Potency, µM (series often up to 46.1 µM), most hits filed as activators; note: nearly all actives have a fitted effect of over 50% in size
KB-V1 MDR tox – kills drug-selected multidrug resistant KB-V1 cells. KB-V1 MDR cells viability, CellTiter-Glo, 72 h. Potency, µM (top dose mostly 46.1 µM), usual class: cytotoxic. 400,000 tested, 3.4% active; note: nearly all actives have a fitted effect of over 60% in size
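KB-V1, DMEM (no phenol red) + 10% FBS; cpd pin-transferred, titration series; 72 h, 37 degrees C; CellTiter-Glo, luminescence. Data normalized, curve-fit.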
HT1080 IDH1KD tx – kills HT-1080 cells with IDH1 knockdown; HT-1080 IDH1 knockdown viability, ATP luminescence, 48 h; Potency, µM (top dose mostly 46.1 µM), usual class: cytotoxic; 360,000 tested, 2% active; AID 686971
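IDH1KD HT-1080 cells, 750/well, RPMI + 5% FBS; compound pinned after 2 h settling; 48 h, 37 °C; CellTiter-Glo luminescence; % activity normalised to DMSO and no-cell wells; curves fitted, classed by r2 and efficacy.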
Large screens that a line does not name were inactive; ! = not active in a repeat. Calls come from the whole dose curve; as a rule, active = well fitted curve in the direction sought with a large enough effect; inconclusive = small, poorly fitted or top-dose-only effect, or another doubt; inactive = no such curve, though single readings can be large; an effect the other way counts as inactive or inconclusive.

O=C1CCC[C@@H]2[C@H](Cc3ccccc3)[C@@H](O)C[C@@H]3CCN1[C@@H]32	KB-3-1 tox inconclusive, KB-V1 MDR tox 15µM!
CN1C(=O)[C@@](O)(CC(=O)c2ccccc2)c2cc(Br)ccc21	KB-3-1 tox inconclusive (no result: SW480 rerep, MCF10A rerep)
Cc1cc(=O)[nH]c2c(C)c(N)ccc12	none
O=C(CSc1nnc(-c2ccc(O)cc2)n1Cc1ccco1)c1cccs1	none
COc1ccc(S(=O)(=O)N2CCCCCC2)cc1C(=O)N(C)Cc1ccc(F)cc1	none
COc1ccc(CC2S/C(=N/N=C/c3ccc(O)cc3)NC2=O)cc1 (centres undefined)	none
O=S(=O)(NCCSc1nnnn1-c1ccccc1)c1ccc(F)cc1	none (no result: SW480 rerep, HT1080NT lethal, MCF10A rerep, HT1080 IDH1KD tx)
C/C(N)=C(/C#N)C(=O)CSc1nn(-c2ccc(Cl)cc2)c(=S)s1	SW480 rerep inconclusive, MCF10A rerep inconclusive
O=C(CCc1ccccc1)Nc1ccc(Cl)cn1	SW480 rerep 6.5µM, KB-3-1 tox 5.8µM, HT1080NT lethal 5.8µM, MCF10A rerep 5.8µM, KB-V1 MDR tox inconclusive, HT1080 IDH1KD tx 2.9µM
CC1=C/C(=C\c2ccc(N(C)C)cc2)c2ccccc21	none (no result: SW480 rerep, HT1080NT lethal, MCF10A rerep, HT1080 IDH1KD tx)
CCc1ccc(NC(=O)c2cnn3c(C)cc(C)nc23)cc1	KB-V1 MDR tox inconclusive (no result: SW480 rerep, HT1080NT lethal, MCF10A rerep, HT1080 IDH1KD tx)
CCC1CCCCN1C(=O)c1cc(COc2ccc3ncccc3c2)on1 (centres undefined)	KB-3-1 tox 4.11µM, KB-V1 MDR tox 1.64µM, HT1080 IDH1KD tx inconclusive
Cc1ccc(Cl)cc1NC(=O)c1cc(-c2ccc3c(c2)OCCO3)on1	none (no result: SW480 rerep, HT1080NT lethal, MCF10A rerep, HT1080 IDH1KD tx)
COC(=O)c1c[nH]n2c(=O)c(Cl)c(C)nc12	MCF10A rerep inconclusive
O=C(Cn1ncc(Cl)c(Cl)c1=O)N1CCOCC1	SW480 rerep 2.9µM, KB-3-1 tox inconclusive, HT1080NT lethal 12µM, MCF10A rerep 3.7µM, HT1080 IDH1KD tx 13µM
CCC(=O)N1CCN(c2ccc(NC(=O)c3ccco3)cc2Cl)CC1	KB-V1 MDR tox inconclusive
CN(C)/C=N/c1c(C#N)cnn1-c1ccc(C(F)(F)F)cn1	MCF10A rerep 14.6µM
CCOC(=O)c1c(NC(=O)CSc2nnnn2C)sc(C)c1-c1ccc(C)cc1	KB-3-1 tox inconclusive, HT1080NT lethal inconclusive, MCF10A rerep inconclusive, KB-V1 MDR tox 13µM, HT1080 IDH1KD tx 8.9µM
Cc1ccc(S(=O)(=O)N2CCC(c3nnc(-c4cccc(C)c4)o3)CC2)cc1	KB-V1 MDR tox inconclusive (no result: SW480 rerep, HT1080NT lethal, MCF10A rerep, HT1080 IDH1KD tx)
CC1(C)CC(=O)c2sc(NC(=O)CCS(=O)(=O)c3ccccc3)nc2C1	KB-3-1 tox 20.6µM, MCF10A rerep 23.1µM
O=C(Cn1cnc2c(cnn2-c2ccccc2)c1=O)N1CCN(c2ccc(F)cc2)CC1	KB-V1 MDR tox inconclusive
COc1cc2c(cc1OC)C(COc1ccc3c(C)cc(=O)oc3c1)N(C(=O)c1ccccc1C)CC2 (centres undefined)	none (no result: SW480 rerep, HT1080NT lethal, MCF10A rerep, HT1080 IDH1KD tx)
CCOC(=O)c1c(C)oc2nc(C)nc(NCCc3ccc(S(N)(=O)=O)cc3)c12	KB-V1 MDR tox inconclusive (no result: SW480 rerep, HT1080NT lethal, MCF10A rerep, HT1080 IDH1KD tx)
CCC(=O)N1CCN(c2ccc(Cl)cc2NC(=O)c2ccc([N+](=O)[O-])o2)CC1	SW480 rerep 9.2µM, HT1080NT lethal inconclusive, MCF10A rerep inconclusive, HT1080 IDH1KD tx inconclusive
Cc1cccc(C)c1NC(=O)C(c1ccnc2ccccc12)n1c(=O)c(-c2ccco2)nc2ccccc21 (centres undefined)	none (no result: SW480 rerep, MCF10A rerep)
COc1cccc(-c2cnc3c(NC=O)cc(-c4cc(C)c(O)c(C)c4)cn23)c1	KB-3-1 tox 6.5µM, HT1080NT lethal inconclusive, KB-V1 MDR tox inconclusive, HT1080 IDH1KD tx inconclusive (no result: SW480 rerep, MCF10A rerep)
c1cc(Nc2cccc3nccnc23)c2nccnc2c1	SW480 rerep 8.2µM, KB-3-1 tox inconclusive, KB-V1 MDR tox inconclusive
CCOC(=O)C1=CC[C@@H](c2ccccc2Cl)N(S(=O)(=O)c2ccc(C)cc2)[C@H]1C(=O)OCC	KB-3-1 tox inconclusive, KB-V1 MDR tox 16µM
